Data published in PubChem BioAssay (NCI).
This is part of a sample that, as a whole, favours compounds with a hit. Of some 83,000 tested, about 20% had one in any assay.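 Activity criterion: percent growth below 10, measured after cells in 96-well plates were exposed to a single compound concentration for 48 hours.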 Unmarked numbers belong to inactive results. Calls of active or inactive are those of the source.

Experiments:
Test in all cases: NCI-60 one-dose screen, 48 h (100 = growth as untreated, 0 = no growth, -100 = all killed)
Details in all cases: 10 µM unless noted
NCI-H23 lung = system: NCI-H23 lung
NCI-H226 lung = system: NCI-H226 lung
NCI-H322M lung = system: NCI-H322M lung
HOP-62 NSCLC = system: HOP-62 NSCLC
NCI-H460 lung = system: NCI-H460 lung
NCI-H522 lung = system: NCI-H522 lung
A549/ATCC NSCLC = system: A549/ATCC NSCLC
786-0 renal = system: 786-0 renal
COLO 205 colon = system: COLO 205 colon
DU-145 prostate = system: DU-145 prostate
K-562 leukemia = system: K-562 leukemia
MALME-3M melanoma = system: MALME-3M melanoma
MDA-MB-231 breast = system: MDA-MB-231 breast
SF-268 CNS = system: SF-268 CNS
SF-295 CNS = system: SF-295 CNS
SF-539 CNS = system: SF-539 CNS
UACC-257 melanoma = system: UACC-257 melanoma
RXF 393 renal = system: RXF 393 renal
M14 melanoma = system: M14 melanoma

Row | Compound | growth (NCI-H23 lung) | growth (NCI-H226 lung) | growth (NCI-H322M lung) [%] | growth (HOP-62 NSCLC) | growth (NCI-H460 lung) | growth (NCI-H522 lung) | growth (A549/ATCC NSCLC) [%] | growth (786-0 renal) | growth (COLO 205 colon) | growth (DU-145 prostate) | growth (K-562 leukemia) | growth (MALME-3M melanoma) | growth (MDA-MB-231 breast) | growth (SF-268 CNS) [%] | growth (SF-295 CNS) | growth (SF-539 CNS) | growth (UACC-257 melanoma) | growth (RXF 393 renal) | growth (M14 melanoma)
1 | CCOC(=O)C(=O)CC(=O)N1C(=S)NC(=O)C1CC(C)C (stereo not drawn) | 88.3% | 99.1% | 96.8 | 101% | 110% | 100% | 103 | 96.1% | 107% | 108% | 107% | 101% | 101% | 94.8 | 102% | 96.1% | 102% | – | –
2 | CCn1c(SCC(=O)Nc2cccc(C(=O)/C=C/c3ccc(Br)cc3)c2)nc2ccccc2c1=O | 82.9% | 88.9% | 94.3 | 98.8% | 98.9% | 84% | 77.7 | 99.8% | 112% | 104% | 77.3% | 95.3% | 85.5% | 100 | 98.5% | 91.4% | 96.3% | – | –
3 | CN1c2ccccc2Sc2cc(C=C(C#N)C#N)ccc21 | 89.3% | -31.4% (active) | 97.3 | 90.4% | 97.9% | 91.8% | 98 | 105% | 108% | 110% | 101% | 98.3% | 92.3% | 105 | 103% | 101% | 97.5% | 92.1% | 96%
4 | CCCn1cnc2c(c1=N)C(c1ccc(OC)cc1)c1sc3c(CC)cccc3c1O2 (stereo not drawn) | 18.9% | 57% | 37.6 | 38.8% | 10.1% | -14.3% (active) | 40.6 | 32.3% | 13.9% | 16.7% | 13.1% | 53.5% | 29.1% | 45.1 | -18.1% (active) | -22% (active) | 81.9% | -13.3% (active) | 2.9% (active)
5 | Cc1cccc(/C=C/C(=O)Nc2ncc(Cc3cccc(C)c3)s2)c1 | 30.4% | 17.7% | 39.9 | 32.1% | 8.64% (active) | -43.2% (active) | 31.1 | 21.3% | -0.745% (active) | 8.51% (active) | 11.9% | 33.6% | 38.8% | 48.2 | -1.79% (active) | 4.05% (active) | 38.3% | – | 0.505% (active)
6 | COc1ccc(OC)c(-c2nc(SCC(=O)c3ccc(Br)cc3)nc(Nc3ccc(S(N)(=O)=O)cc3)c2C#N)c1 | 58.4% | 50% | 81.7 | 48.4% | 20.8% | 48% | 67.4 | 41.4% | 68.4% | 55.2% | 22.5% | 50.2% | 63% | 56.7 | 33.1% | 28.4% | 56.9% | 17.3% | 42.5%
7 | C=C(C=O)[C@@H]1CC[C@]2(C)[C@H](CC=C3[C@H]4[C@@H](C)[C@H](C)CC[C@]4(C(=O)OC)CC[C@]32C)[C@@]1(C)CCC#N | -6.81% (active) | -44.8% (active) | 32.9 | 20.7% | 1.89% (active) | -1.56% (active) | 80.6 | 5.57% (active) | 3.46% (active) | 16.7% | 8.57% (active) | -63.6% (active) | -21.9% (active) | 20 | 7.53% (active) | -61.4% (active) | -20.3% (active) | – | –
8 | C=C(C=O)[C@@H]1CC[C@]2(CO)CC[C@]3(C)[C@H](CC[C@@H]4[C@@]5(C)CCCNC(C)(C)[C@@H]5CC[C@]43C)[C@@H]12 | 63.5% | 76.5% | 95.8 | 88.9% | 86% | 77.6% | 81.1 | 94.3% | 77.3% | 53% | -1.23% (active) | 67% | 90.8% | 83.9 | 83.1% | 71.8% | 72.3% | 94.2% | 61.3%
9 | NC(N)=Nc1ccc(Oc2ccc(Nc3ccc(Cl)c(C(F)(F)F)c3)cc2)cc1 | 11.8% | 48.9% | 68.5 | 76.4% | -0.702% (active) | 18.2% | 31.1 | 34.6% | 20% | 39% | 7.03% (active) | 61.7% | 28.4% | 39 | 22.3% | 25.5% | 68.3% | – | –
10 | NC(N)=Nc1ccc(Oc2cccc(Nc3ccc(Br)c(C(F)(F)F)c3)c2)cc1 | 13.8% | 39.2% | 44.8 | -37.1% (active) | -66.9% (active) | 15% | 33.7 | 32.7% | -31.2% (active) | 22.8% | -11.1% (active) | – | -7.69% (active) | 25.3 | -65.3% (active) | 54.3% | 0.206% (active) | 40.7% | 8.54% (active)
11 | COc1cc2nc(Cl)nc(Nc3cccc(C4=Nc5c(N)nc(N)nc5NC(c5ccc6c(c5)OCO6)C4)c3)c2cc1OC (stereo not drawn) | 78.7% | 85.3% | 83.4 | 40.7% | 55.5% | 74.1% | 86.1 | 61.8% | 89.1% | 81.4% | 4.53% (active) | – | 79.9% | 75.6 | 37.7% | 86.5% | 105% | 56.1% | 89.7%
